# Measurements reported in the supplement of paper PMC8728848.
# Shown is part of a subset that was picked to be rich in the strongest signals.
# B1: Flo1 (Saccharomyces cerevisiae), P32768 (protein)
# chain: SGATEACLPAGQRKSGMNINFYQYSLKDSSTYSNAAYMAYGYASKTKLGSVGGQTDISIDYNIPCVSSSGTFPCPQEDSYGNWGCKGMGACSNSQGIAYWSTDLFGFYTTPTNVTLEMTGYFLPPQTGSYTFKFATVDDSAILSVGGATAFNCCAQQQPPITSTNFTIDGIKPWGGSLPPNIEGTVYMYAGYYYPMKVVYSNAVSWGTLPISVTLPDGTTVSDDFEGYVYSFDDDLSQSNCTVPDPSNY
# Legend:
# Assay in all cases: glycan array binding signal (z-score within array); higher = stronger binding
# Details in all cases: glycan notation: IUPAC condensed, linker removed
# [1] = molecular target: Fuc(a1-2)Gal(b1-3)GalNAc(b1-4)[Neu5Ac(a2-3)]Gal(b1-4)Glc
# Procedure, shortened: (§1)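 From the Consortium for Functional Glycomics database, 3228 arrays were curated, keeping only those whose protein sequence was available. Binding is given as a within-array Z-score averaged across arrays sharing a protein sequence and across linkers. Negative Z-scores can be read as non-binding.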
# [2] = molecular target: Fuc(a1-2)Gal(b1-3)GlcNAc(b1-2)Man(a1-3)[Fuc(a1-2)Gal(b1-3)GlcNAc(b1-2)Man(a1-6)]Man(b1-4)GlcNAc(b1-4)[Fuc(a1-6)]GlcNAc
# Procedure, shortened: as §1
# [3] = molecular target: Fuc(a1-2)Gal(b1-3)[Fuc(a1-4)]GlcNAc(b1-2)Man(a1-3)[Fuc(a1-2)Gal(b1-3)[Fuc(a1-4)]GlcNAc(b1-2)Man(a1-3)]Man(b1-4)GlcNAc(b1-4)GlcNAc
# Procedure, shortened: as §1
# [4] = molecular target: Fuc(a1-2)Gal(b1-3)[Fuc(a1-4)]GlcNAc(b1-2)Man(a1-3)[Fuc(a1-2)Gal(b1-3)[Fuc(a1-4)]GlcNAc(b1-2)Man(a1-6)]Man(b1-4)GlcNAc(b1-4)GlcNAc
# Procedure, shortened: as §1
# [5] = molecular target: Fuc(a1-2)Gal(b1-4)Fuc(a1-3)]GlcNAc(b1-2)Man(a1-3)[Fuc(a1-2)Gal(b1-4)[Fuc(a1-3)]GlcNAc(b1-2)Man(a1-6)]Man(b1-4)GlcNAc(b1-4)GlcNAc
# Procedure, shortened: as §1
# [6] = molecular target: Fuc(a1-2)Gal(b1-4)[Fuc(a1-3)]GlcNAc(b1-2)Man(a1-3)[Fuc(a1-2)Gal(b1-4)[Fuc(a1-3)]GlcNAc(b1-2)Man(a1-6)]Man(b1-4)GlcNAc(b1-4)GlcNAc
# Procedure, shortened: as §1
# [7] = molecular target: Fuc(a1-2)[Gal(a1-3)]Gal(b1-3)GlcNAc(b1-3)GalNAc
# Procedure, shortened: as §1
# [8] = molecular target: Fuc(a1-2)[Gal(a1-3)]Gal(b1-4)GlcNAc(b1-2)Man(a1-3)[Fuc(a1-2)[Gal(a1-3)]Gal(b1-4)GlcNAc(b1-2)Man(a1-6)]Man(b1-4)GlcNAc(b1-4)[Fuc(a1-6)]GlcNAc
# Procedure, shortened: as §1
# [9] = molecular target: Fuc(a1-2)[Gal(a1-3)]Gal(b1-4)GlcNAc(b1-3)[Fuc(a1-2)[Gal(a1-3)]Gal(b1-4)GlcNAc(b1-6)]GalNAc
# Procedure, shortened: as §1
# [10] = molecular target: Fuc(a1-2)[Gal(a1-3)]Gal(b1-4)[Fuc(a1-3)]Glc
# Procedure, shortened: as §1
# [11] = molecular target: Fuc(a1-2)[GalNAc(a1-3)]Gal
# Procedure, shortened: as §1
# [12] = molecular target: Fuc(a1-2)[GalNAc(a1-3)]Gal(b1-3)GalNAc(a1-3)[Fuc(a1-2)]Gal(b1-4)GlcNAc
# Procedure, shortened: as §1
# [13] = molecular target: Fuc(a1-2)[GalNAc(a1-3)]Gal(b1-4)Glc
# Procedure, shortened: as §1
# [14] = molecular target: Fuc(a1-3)[Gal3S(b1-4)]Glc
# Procedure, shortened: as §1
# [15] = molecular target: Gal(b1-3)GalNAc(a1-3)[Fuc(a1-2)]Gal(b1-4)GlcNAc
# Procedure, shortened: as §1
# [16] = molecular target: Gal(b1-3)GlcNAc(b1-2)Man(a1-3)[GlcNAc(b1-4)][Gal(b1-3)GlcNAc(b1-2)Man(a1-6)]Man(b1-4)GlcNAc(b1-4)GlcNAc
# Procedure, shortened: as §1
# [17] = molecular target: Gal(b1-3)GlcNAc(b1-3)Gal(b1-4)GlcNAc(b1-3)Gal(b1-4)GlcNAc(b1-2)[Gal(b1-3)GlcNAc(b1-3)Gal(b1-4)GlcNAc(b1-3)Gal(b1-4)GlcNAc(b1-6)]Man(a1-6)[Gal(b1-3)GlcNAc(b1-3)Gal(b1-4)GlcNAc(b1-3)Gal(b1-4)GlcNAc(b1-2)Man(a1-3)]Man(b1-4)GlcNAc(b1-4)[Fuc(a1-6)]GlcNAc
# Procedure, shortened: as §1
# [18] = molecular target: Gal(b1-3)GlcNAc(b1-3)Gal(b1-4)[Fuc(a1-3)]GlcNAc
# Procedure, shortened: as §1
# [19] = molecular target: Gal(b1-3)[Fuc(a1-4)]GlcNAc(b1-2)Man
# Procedure, shortened: as §1
# [20] = molecular target: Gal(b1-4)GalNAc(b1-3)[Fuc(a1-2)]Gal(b1-4)GlcNAc
# Procedure, shortened: as §1
# [21] = molecular target: Gal(b1-4)GlcNAc(b1-2)Man(a1-3)[Gal(b1-4)GlcNAc(b1-2)Man(a1-6)]Man(b1-4)GlcNAc(b1-4)GlcNAc
# Procedure, shortened: as §1
# [22] = molecular target: Gal(b1-4)GlcNAc(b1-2)Man(a1-6)[Man(a1-3)]Man(b1-4)GlcNAc(b1-4)GlcNAc
# Procedure, shortened: as §1
# [23] = molecular target: Gal(b1-4)GlcNAc(b1-2)[Gal(b1-4)GlcNAc(b1-4)]Man(a1-3)[Gal(b1-4)GlcNAc(b1-2)Man(a1-6)]Man(b1-4)GlcNAc(b1-4)GlcNAc
# Procedure, shortened: as §1
# [24] = molecular target: Gal(b1-4)GlcNAc(b1-2)[Gal(b1-4)GlcNAc(b1-4)]Man(a1-3)[Gal(b1-4)GlcNAc(b1-2)[Gal(b1-4)GlcNAc(b1-6)]Man(a1-6)]Man(b1-4)GlcNAc(b1-4)GlcNAc
# Procedure, shortened: as §1
# [25] = molecular target: Gal(b1-4)GlcNAc(b1-2)[Gal(b1-4)GlcNAc(b1-4)]Man(a1-3)[GlcNAc(b1-4)][Gal(b1-4)GlcNAc(b1-2)Man(a1-6)]Man(b1-4)GlcNAc(b1-4)GlcNAc
# Procedure, shortened: as §1
# [26] = molecular target: Gal(b1-4)GlcNAc(b1-3)Gal(b1-3)GalNAc
# Procedure, shortened: as §1
# [27] = molecular target: Gal(b1-4)GlcNAc(b1-3)Gal(b1-4)GlcNAc(b1-2)Man(a1-3)[Gal(b1-4)GlcNAc(b1-3)Gal(b1-4)GlcNAc(b1-2)Man(a1-6)]Man(b1-4)GlcNAc(b1-4)[Fuc(a1-6)]GlcNAc
# Procedure, shortened: as §1
binder,measurement,setting,value
B1,glycan array binding signal (z-score),[1],-0.19
same,glycan array binding signal (z-score),[2],1.41
same,glycan array binding signal (z-score),[3],-0.362
same,glycan array binding signal (z-score),[4],2.44
same,glycan array binding signal (z-score),[5],3.01
same,glycan array binding signal (z-score),[6],2.48
same,glycan array binding signal (z-score),[7],2.18
same,glycan array binding signal (z-score),[8],3.01
same,glycan array binding signal (z-score),[9],0.353
same,glycan array binding signal (z-score),[10],-0.047
same,glycan array binding signal (z-score),[11],-0.514
same,glycan array binding signal (z-score),[12],0.065
same,glycan array binding signal (z-score),[13],0.017
same,glycan array binding signal (z-score),[14],0.119
same,glycan array binding signal (z-score),[15],-0.653
same,glycan array binding signal (z-score),[16],1.05
same,glycan array binding signal (z-score),[17],2.69
same,glycan array binding signal (z-score),[18],-0.364
same,glycan array binding signal (z-score),[19],2.33
same,glycan array binding signal (z-score),[20],0.699
same,glycan array binding signal (z-score),[21],-0.067
same,glycan array binding signal (z-score),[22],0.098
same,glycan array binding signal (z-score),[23],-0.087
same,glycan array binding signal (z-score),[24],0.251
same,glycan array binding signal (z-score),[25],0.797
same,glycan array binding signal (z-score),[26],-0.714
same,glycan array binding signal (z-score),[27],8.23
